Test results from PubChem BioAssay AID1117358 (Southern Research Institute, 2015).
Among all 2,300 compounds or so, about 160 (7%) were called active. No rule for the calls is given here. Not all results are given here. Results with a measured potency or affinity are listed apart.

assay: viability loss in Vero cells – cytotoxicity control for Vif-APOBEC3G degradation inhibitor project, dose response (AID 1117358); settings: CellTiter-Glo ATP luminescence, 72 h; series mostly up to 40 µM

Structure (SMILES)	outcome
CC(C(=O)N1CCOCC1)(c1ccccc1)c1ccccc1	inactive
COc1ccc(C(C)(C)C)cc1NC(=O)C1C2C=CC(C2)C1C(=O)O (stereo not drawn)	inactive
CC1CCCC(NC(=O)Cn2cc3c(n2)CCCCC3)C1C (stereo not drawn)	inactive
CCOC(=O)N1CCN(CC(=O)c2ccc3c(c2)CCN3C(C)=O)CC1	inactive
CCOC(=O)c1ccc(NC(=O)CSCc2ccco2)cc1	inactive
CCOc1ccc2[nH]c(=O)c(CN(Cc3nnnn3Cc3ccco3)C3CCCCC3)cc2c1	inactive
Cc1cc(C)n(CC(O)CN2c3ccccc3Sc3ccccc32)n1 (stereo not drawn)	inactive
CCOc1cc(Cl)c(S(=O)(=O)NCc2ccccn2)cc1Cl	inactive
COC(=O)COc1ccc(S(=O)(=O)NCc2ccco2)cc1Cl	inactive
O=C(Cn1ncc2c(=O)oc3ccccc3c21)N1CCCc2ccccc21	inactive
CCC(C)NS(=O)(=O)c1ccc(S(=O)(=O)N(CC(=O)Nc2ccccc2)CC2CCCO2)cc1 (stereo not drawn)	inactive
Cc1cccc(C)c1NC(=O)COC(=O)c1cc(-c2cccnc2)nc2ccccc12	inactive
CCOC(=O)CC1Sc2ccccc2NC1=O (stereo not drawn)	inactive
COc1cc(O)oc1C=Nc1ccccc1	inactive
Cc1ccc(S(=O)(=O)N=Nc2c(O)[nH]c3ccccc23)cc1	inactive
CCOC(=O)C1=C(CSc2nc(C)ccc2C#N)OC(N)=C(C#N)C1c1cccc(OC)c1OC (stereo not drawn)	inactive
Cc1nc(NC(=O)CN2CCOCC2)sc1-c1ccccc1	inactive

Structure (SMILES)	outcome
O=C(O)CC(C(=O)O)N1C(=O)/C(=C/c2ccc(-c3nc4ccccc4s3)o2)SC1=S (stereo not drawn)	inactive
O=C1CC(c2ccco2)CC(O)=C1C=Nc1ccc(Br)cc1 (stereo not drawn)	inactive
COc1ccc(OCC(=O)O/N=C(\N)Cc2ccc(Cl)cc2)cc1	inactive
CCC(=O)Nc1nc2ccc(NC(C)=O)cc2s1	inactive
CCOC(=O)N1CCC(NC(=O)c2cc3c(C)nc4ccccc4c3o2)CC1	inactive
CCOC(=O)C1CCN(C(=O)c2ccc(OC)cc2OC)CC1	inactive
COc1ccc(NC(=O)Nc2cccs2)cc1OC	inactive
CCOC(=O)Nc1nnc(-c2ccccc2OC)s1	inactive
C=CCOC(=O)CN1C(=O)c2ccccc2C1=O	inactive
COc1ccc(OC)c(NC(=O)CSc2nnc(CCCO)n2-c2ccccc2)c1	inactive
CCn1c(SCC(=O)n2c(C)c(C)c3ccccc32)nnc1-c1ccco1	inactive
CCOc1ccccc1CNC(=O)Cn1c(=O)oc2ccccc21	inactive
COc1ccccc1N1CCN(C(=O)c2cc(-c3cccs3)on2)CC1	inactive
Cc1ccccc1CS(=O)(=O)Cc1ccc(C(=O)N2CCOCC2)o1	inactive
COc1ccc(OC)c(NC(=O)NCc2ccc(F)cc2)c1	inactive
CCOc1cc(C)nc(NCCc2ccc(OC)c(OC)c2)n1	inactive
